From PubChem BioAssay (NCATS)
Results filed as inconclusive are left out. Calls of active or inactive are those of the source. Calls follow the shape of the dose curve; as a rule, active = well fitted inhibition curve with a large enough effect; inconclusive = small, poorly fitted or top-dose-only effect; inactive = no such curve, though single readings can be large or run the other way.
% is scaled to controls: 0 for no effect and ±100 for the full control effect; potency is read from the fitted curve at half-maximal effect.

The compounds below were run against Cytochrome P450 3A4 (Homo sapiens) (UniProt P08684) (assay: qHTS Assay for Inhibitors and Substrates of Cytochrome P450 3A4 (AID 884; also: nearly all actives have a fitted effect of over 50% in size)). Conditions: recombinant CYP3A4, Luciferin-PPXE luminescence; series mostly up to 57.1 µM.
Sequence of Cytochrome P450 3A4 (Homo sapiens) (P08684 whole entry, looked up): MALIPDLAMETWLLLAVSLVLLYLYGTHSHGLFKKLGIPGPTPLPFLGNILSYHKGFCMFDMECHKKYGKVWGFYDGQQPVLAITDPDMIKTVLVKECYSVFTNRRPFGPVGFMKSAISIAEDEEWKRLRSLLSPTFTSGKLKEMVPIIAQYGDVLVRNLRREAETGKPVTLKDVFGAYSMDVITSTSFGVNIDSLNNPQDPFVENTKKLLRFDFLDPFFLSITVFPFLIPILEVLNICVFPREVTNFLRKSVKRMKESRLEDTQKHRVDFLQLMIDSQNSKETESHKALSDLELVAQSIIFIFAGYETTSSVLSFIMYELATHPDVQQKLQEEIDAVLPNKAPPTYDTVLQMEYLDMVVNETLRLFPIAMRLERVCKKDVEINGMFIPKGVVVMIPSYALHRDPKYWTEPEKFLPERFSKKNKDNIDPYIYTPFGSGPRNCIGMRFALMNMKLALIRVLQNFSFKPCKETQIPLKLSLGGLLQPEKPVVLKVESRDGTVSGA
Method: NIH Molecular Libraries Screening Centers Network [MLSCN]
NIH Chemical Genomics Center [NCGC]
The P450 gene superfamily is involved in the metabolism and clearance of xenobiotics. This assay used human CYP3A4 to measure the dealkylation of luciferin-6' phenylpiperazinylyl (Luciferin-PPXE; […]) to luciferin. The luciferin is then measured by luminescence after the addition of a luciferase detection reagent. Luciferin-PPXE concentration in the assay was equal to its KM for CYP3A4. Inhibitors and some substrates limit the production of luciferin, and decrease measured luminescence.
NCGC Assay Protocol Summary:
Two uL of enzyme and substrate mix (final concentrations: 20nM CYP3A4, 25uM Luciferin-PPXE, 200mM KPO4) were dispensed into a white, solid bottom 1536-well microtiter plate. 23nL of compound was transferred by a pin tool. The plate was incubated at RT for 10 min. Two uL of an NADPH regeneration solution (Promega supplied reagent) was dispensed and the reaction was allowed to continue for 60 min at RT. Then the reaction was stopped by reconstituted luciferin detection buffer. After another 20 min of incubation the plate was read on the ViewLux (Perkin Elmer) at 60 sec exposure and 2x2 binning. This protocol was carried out with Promega-Glo reagents and further information can be found at http://www.promega.com/tbs/tb325/tb325.pdf. Data were normalized to the to AC100 inhibition (57 uM ketoconazole).
Keywords: P450, CYP3A4, Luciferase, MLSMR, MLSCN, NIH Roadmap, qHTS, NCGC
`C[C@H]1[C@H](O)[C@@H](C)C=CC=CC=CC=CC=CC=CC=C[C@H](O[C@@H]2O[C@@H](C)[C@H](O)[C@@H](N)[C@@H]2O)C[C@@H]2O[C@](O)(C[C@@H](O)C[C@@H](O)[C@@H](O)CC[C@@H](O)C[C@@H](O)CC(=O)O[C@H]1C)C[C@H](O)[C@H]2C(=O)O` was tested, and the activity change, negative = inhibition was -24.7% [at 11.4 µM] (inactive).
For `O=C1OC(=O)c2ccccc21`, the Potency was “inactive”.
For `Cc1cc(Cl)nc2ccc(Cc3ccc4nc(Cl)cc(C)c4c3)cc12`, the Potency was 3.16 µM (active).
With `C=CC1CO1` (stereo not given) the Potency was “inactive”.
For `Cc1cccc(CNc2ncnc3ccc(-c4ccc(C(=O)N(C)C)cc4)cc23)c1`, the Potency was 2 µM (active).
In the case of `COc1cc(-c2ccc(N=C=O)c(OC)c2)ccc1N=C=O`, the Potency was 12.6 µM (active).
With `CCCCCCN` the Potency was “inactive”.
In the case of `O=c1c(-c2ccccc2)nc2cnc(N3CCNCC3)nc2n1Cc1ccc(F)cc1`, the Potency was 3.16 µM (active).
In the case of `CCCC(=O)OC(=O)CCC`, the Potency was “inactive”.
With `O=C(O)CCc1nc(-c2ccccc2-n2cccc2)no1` the Potency was 2.51 µM (active).
In the case of `Cc1cc(SCC(=O)c2ccccc2)nc2ccccc12`, the activity change, negative = inhibition was -103% [at 11.4 µM] (inactive).
For `CC(=O)Nc1cccc(C)c1`, the Potency was “inactive”.
With `Oc1ccc(O)c2c(O)cccc12` the Potency was “inactive”.
For `Cc1cc(O)c(C(C)C)cc1C1(c2cc(C(C)C)c(O)cc2C)OC(=O)c2ccccc21`, the Potency was 1.58 µM (active).
With `C[C@@]12C[C@H](O)[C@@H]3[C@H](CCC4=CC(=O)CC[C@]43C)[C@H]1CC[C@@H]2c1csc(N)n1` the Potency was 2.51 µM (active).
In the case of `Cc1cnc(CNc2nc(-c3cccnc3)nc3ccccc23)cn1`, the Potency was 3.98 µM (active).
`O=[N+]([O-])c1ccccc1Nc1ccccc1` was tested, and the Potency was “inactive”.
In the case of `c1ccc(SCCSc2ccccc2)cc1`, the Potency was “inactive”.
In the case of `CN1CCc2ccccc2[C@@H]1Cc1ccccc1NC(=O)c1sc2ccccc2c1Cl`, the Potency was 1.58 µM (active).
`CSc1nc2cc(S(=O)(=O)N3CCCCC3)ccc2s1` was tested, and the activity change, negative = inhibition was 50.1% [at 11.4 µM] (inactive).
`CCNc1ncc2nc(CCc3ccccc3)c(=O)n(-c3ccc(OC)cc3)c2n1` was tested, and the Potency was 6.31 µM (active).
For `CC(C)S`, the Potency was “inactive”.
For `CCOC(=O)C1OC1c1ccccc1` (stereo not given), the Potency was “inactive”.
In the case of `Cc1ccc(Nc2nnc(-c3ccc4c(c3)OCO4)o2)c(C)c1`, the Potency was 3.16 µM (active).
`CCCCNCC` was tested, and the Potency was “inactive”.
In the case of `Nc1ccc(N)c(Cl)c1`, the Potency was 10 µM (active).
In the case of `O=C1O/C(=C\Br)CC[C@@H]1c1cccc2ccccc12`, the Potency was 3.98 µM (active).
`CC1=C/C(=C(/c2ccc(O)c(C)c2)c2ccccc2C(=O)O)C=CC1=O` was tested, and the Potency was 1.58 µM (active).
With `OCC(CBr)(CBr)CBr` the Potency was “inactive”.
With `Cc1cc2c(cc1C)NC1=C(N2)O[C@H](c2c[nH]c3ccc(COc4ccccc4)cc23)C1=O` the Potency was 3.98 µM (active).
In the case of `CNc1ncncc1-c1ccc(C(=O)N(C)C)cc1`, the Potency was 5.01 µM (active).
In the case of `OC1CCCCC1`, the Potency was “inactive”.
`O=[N+]([O-])c1ccc(F)cc1F` was tested, and the Potency was “inactive”.
With `CC(/C=C/C=C(C)/C=C/C(=O)O)=C\C=C\C=C(C)\C=C\C=C(C)\C=C\C(=O)O` the Potency was “inactive”.
With `COc1ccc(/C=C(\C#N)C(N)=O)c(OC)c1` the Potency was 2.51 µM (active).
For `C[C@H]1CCCC=CC2C[C@H](OC(=O)CN(C)C)C[C@@H]2[C@@H](O)/C=C\C(=O)O1` (stereo not given in full), the activity change, negative = inhibition was 229% [at 11.4 µM] (inactive).
For `C[C@@H](CN1CCC(Cc2ccccc2)CC1)[C@H](O)c1ccc(O)cc1`, the Potency was “inactive”.
With `CC(=O)c1ccc(Cl)c(Cl)c1Cl` the Potency was “inactive”.
`S=C(S)NCCCn1ccnc1` was tested, and the Potency was 1.58 µM (active).
In the case of `Oc1cc(Cl)cc(Cl)c1Cl`, the Potency was “inactive”.
